Assay outcomes (PubChem)
RE007 growth inh – less growth of the S. pombe RE007 Vpr strain | 0.21% of 360,000 active | S. pombe RE007 Vpr strain, BacTiter-Glo ATP luminescence, 24 h | Potency, µM (titrated, usually from 92.2 µM), for the others: top-dose activity change, negative = less growth, actives largely listed as inhibitors; active means well fitted falling curve with a large enough effect; inconclusive means small, poorly fitted or top-dose-only effect; inactive means no such curve, though single readings can be large or run the other way; further: nearly all actives have a fitted effect of over 50% in size
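Fission yeast strain RE007, carrying one chromosomally integrated HIV-1 vpr copy, was seeded at OD 0.01 in PMG+AL medium with 23 nL pinned compound. After 24 h at 30 °C and 99% humidity, viability was read by BacTiter-Glo luminescence.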
Sm TGR inh – blocks Schistosoma mansoni thioredoxin glutathione reductase | Q962Y6 | purified TGR, DTNB reduction, TNB absorbance 405 nm | Potency, µM (doses to about 114 µM), without a hit: at the highest dose activity change, negative = inhibition, most hits filed as inhibitors | 3% of 360,000 active | AID 485364; further: nearly all actives have a fitted effect of over 60% in size
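TGR 20 nM + NADPH 100 uM (dispensed conc.), cpd preinc 15 min RT; start with NADPH (500 uM addition) then DTNB (15 mM addition). Kinetic TNB absorbance, 405 nm filter. Four-parameter Hill fit across titration.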
LASV entry inh – Lassa virus entry inhibition | Lassa virus pseudotype entry inhibition, cell reporter | AID 540256 | Potency, µM (doses to about 37.9 µM), inactives show top-dose activity change, negative = inhibition, hits mostly inhibitors | 1.2% of 300,000 active; calls by dose curve; tested in HEK293 cells; further: nearly all actives have a fitted effect of over 50% in size
FMDV inh – antivirals against foot and mouth disease virus. FMDV antiviral cell-based qHTS. Potency, µM (top dose mostly 57.9 µM), for inactives: at the top dose activity change, negative = inhibition, actives largely listed as inhibitors. 1.2% of 410,000 active. AID 1159524; calls by dose curve; tested in HEK293T cells; further: read-out not given here; nearly all actives have a fitted effect of over 45% in size
Marburg entry inh – inhibitors of Marburg virus binding or cell entry; Potency, µM (titrated, usually from 37.8 µM), for the others: at the highest dose activity change, negative = inhibition, actives largely listed as inhibitors; AID 540276; Marburg virus pseudotyped entry inhibition, cell reporter; 1.8% of 300,000 active; calls by dose curve; tested in HEK293 cells
HCV inhibitor – HCV inhibition. 3.4% of 340,000 active. Potency, µM (doses to about 41.8 µM), without a hit: at the highest dose activity change, negative = inhibition, hits mostly inhibitors. AID 651820. Huh7.5.1 HCVcc-Cre infection, luciferase reporter, 44 h
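Antiviral activity was scored by luciferase reporter output from cells infected with HCVcc-Cre (~0.5 moi) in presence of compound, 44 h infection period, cells seeded 1,000/well 4 h prior.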
An asterisk follows results filed as active; ? = inconclusive; . = no result given; ! = not active in a repeat; [ ] = remark or other dose. Most compounds without a hit are left out; they make up all but 7.2% or so of the library. Unless noted, the call rests on the fitted dose curve; in most records, active means well fitted curve in the direction sought with a large enough effect; inconclusive means small, poorly fitted or top-dose-only effect, or another doubt; inactive means no such curve, though single readings can be large; an effect the other way counts as inactive or inconclusive. On the % scale 0 is the no-effect control and ±100 the full control effect; potency means the concentration at half of the fitted maximal effect.

SMILES	RE007 growth inh	Sm TGR inh	LASV entry inh	FMDV inh	Marburg entry inh	HCV inhibitor
O=C(Nc1nc2c(cc3c4c(cccc42)CC3)s1)c1ccccc1Cl	-6%	10%	?	16%	?	6.3µM*
c1ccc(CNc2nc(NCCOc3ccccc3)c3sccc3n2)cc1	-17%	.	.	?	.	.
COc1cc(=O)n2c(c1C(=O)NCc1ccco1)CCN(Cc1ccc(F)cc1Cl)CC2	.	.	.	-3%	.	.
Cc1nn(Cc2cccc(F)c2)c(C)c1NC(=O)c1ccc(COc2ccccc2Cl)cc1	18%	16%	-32%[14.3 µM]	?	-8%	10µM*
CC(C)CCNC(=O)c1cc(-c2ccc(Br)s2)nc2ccccc12	.	-5%	-10%[46.1 µM]	0%	12%[46.1 µM]	.
C=CCNC(=O)c1ccc2c(c1)S(=O)(=O)c1ccccc1C2=O	-12%	.	.	-4%	.	25µM*
O=C(COc1ccccc1[N+](=O)[O-])Nc1ccc(NC(=O)c2cc3ccccc3o2)cc1	0%	.	?	-18%	?	11µM*
O=C(NCc1cccc(Cl)c1)NCc1noc2ccccc12	.	4%	1%[46.1 µM]	12%	.	.
CCOC(=O)C1(CCOc2ccccc2)CCN(Cc2ccc(OCC)c(CO)c2)CC1	15%	.	.	?	.	14µM*
O=C(CCCCCn1c(=O)[nH]c2ccccc2c1=O)NCCCN1CCN(c2ccccc2F)CC1	-18%	0%	-8%	?	?	13µM*
Cc1ccc2nc(SCC(=O)NCC3Cc4cc(-c5ncccc5C)ccc4O3)[nH]c2c1 (configuration not stated)	.	.	.	-28%	.	.
CN(CC1CCCO1)S(=O)(=O)c1ccc(C(=O)Nc2nc(-c3ccccn3)cs2)cc1 (configuration not stated)	10%	6%	?	28µM*	?	4.5µM*
CCc1ccc(NC(=O)Cn2c(=O)ccc3cc(S(=O)(=O)N4CCCC4)ccc32)cc1	.	17%	4%[46.1 µM]	-17%	.	.
O=C(Nc1cccc(NC(=O)c2cccs2)c1)c1ccc([N+](=O)[O-])o1	-13%	?	?	-22%	?	10µM*
CCOc1ccc(C(c2c(O)nc(SC)n(C)c2=O)c2c(O)nc(SC)n(C)c2=O)cc1	4%	16µM*	-7%	-16%	-18%	12%
Cc1cc(N2CCOCC2)ccc1/C=C1\NC(=O)N(Cc2ccccc2F)C1=O	-6%	0%	?	-7%	3%	4µM*
Cc1nc(-c2ccc(NC(=O)c3ccccc3)cc2)cs1	45µM*	-10%	.	-42%	.	11µM*
CCN(CC)c1ccc(NC(=O)c2sc3ccccc3c2Cl)cc1	.	-2%	-24%[46.1 µM]	64%	.	.
COc1ccccc1Oc1ccc(N/C=C/C(=O)c2ccc(C)o2)cc1	-2%	1%	-23%[46.1 µM]	0%	?	22µM*
COc1cc(CC(=O)Nc2cccc(SC)c2)cc(OC)c1OC	-4%	-3%	-1%[46.1 µM]	-29%	?	14µM*
O=C(NC1CCCN(Cc2ccc(Cl)cc2)C1)c1cccc(N2CCCC2=O)c1 (configuration not stated)	-14%	-29%	-5%	-7%	-18%	-31%
COC(=O)C1=C(C)N(Cc2ccccc2)C(=NCC2CC2)NC1c1cccc(C(F)(F)F)c1 (configuration not stated)	.	.	.	.	11%[14.2 µM]	.
CCOC(=O)c1ccc(N2C(=O)CC(Sc3nnc(C)s3)C2=O)cc1 (configuration not stated)	20µM*	4.5µM*	-1%	0%	8%	12%
CN(C)CCCn1c(NC(=O)C2CCCCC2)nc2ccccc21	-1%	-4%	6%	.	-9%	?
O=C(Nc1ccccc1Cc1ccccc1)c1ccccc1NS(=O)(=O)c1ccc(Cl)s1	-9%	-8%	?	?	?	?
SMILES	RE007 growth inh	Sm TGR inh	LASV entry inh	FMDV inh	Marburg entry inh	HCV inhibitor
Cc1cccc2sc(N(Cc3cccnc3)C(=O)C3CCCCC3)nc12	.	14%	-20%[46.1 µM]	-13%	.	.
N=C1S/C(=C\c2cccc3ccccc23)C(=O)N1c1ccc(F)cc1	5%	-1%	8.9µM*	-21%	?	?
Clc1ccc(COc2ccccc2CNCc2cccnc2)cc1	-3%	7%	-25%	?	?	10µM*
CCCn1c(N/N=C\C=C\c2ccccc2)nc2c1c(=O)[nH]c(=O)n2C	8%	?	.	12%	.	-15%
CCOc1ccccc1N1CSC2=C(C#N)C(c3c(OC)ccc4ccccc34)CC(=O)N2C1 (configuration not stated)	-6%	13µM*	.	-25%	.	8%
Cc1ncc2c(c1CNC(=O)/C=C/c1cccs1)CCN(C(=O)C1CC(=O)OC13CCCCC3)C2 (configuration not stated)	.	.	.	-1%	.	.
Cc1c(NC(=O)c2ccc(Cl)nc2)cccc1-c1nc2cccnc2s1	2%	3%	.	-27%	.	?
O=C(COC(=O)/C=C/c1ccc(Br)o1)NCCCN1CCCC1=O	-19%	32µM*	1%[46.1 µM]	-2%	7%[46.1 µM]	7%
C#CCOCCOCCOCCNc1nc(N2CCN(C(=O)[C@H](CCC(=O)O)n3cc(C(N)Cc4ccc(O)cc4)nn3)CC2)nc(N2CCN(C(=O)[C@H](CCC(=O)O)n3cc(C(N)CC(C)C)nn3)CC2)n1 (some centres not stated)	10%	35µM*	.	0%	.	-5%
COc1ccc(CCNc2cc(C)nc3c(-c4ccccc4)c(C)nn23)cc1OC	.	-3%	1%	0%	-36%	11µM*
Cc1cc2c3c(c1)C(C)CC(C)(C)N3C(=O)C2=C(C#N)C#N (configuration not stated)	-3%	4µM*	2%	?	-12%[46.1 µM]	-14%
CN=c1sc2ccccc2n1CC(O)COc1ccccc1 (configuration not stated)	-7%	5%	-33%	0%	?	-5%
C#CCOCCOCCOCCNc1nc(N2CCN(C(=O)CCCCCCCCCCNC(=O)[C@H](CO)n3cc(CCCSC)nn3)CC2)nc(N2CCN(C(=O)CCCCCCCCCCNC(=O)[C@@H]([C@H](C)O)n3cc(C)nn3)CC2)n1	.	45µM*	.	.	.	?
Cc1ccccc1-c1nc(CS(=O)(=O)CC(=O)N(C)C2CCCCC2)c(C)o1	15%	8.9µM*	.	?	3%	11µM*!
Cc1cc(C)c(C)c(S(=O)(=O)NC(C(=O)NCCc2ccco2)C(C)C)c1C (configuration not stated)	0%	?	.	7%	.	5%
N/C(CCS(=O)(=O)c1ccc(Cl)cc1)=N\OC(=O)c1ccccc1C(F)(F)F	7%	-16%	22µM*	-23%	?	?
COc1ccccc1C(=O)Nc1ccc(S(=O)(=O)Nc2nc(C)cc(C)n2)cc1	.	-1%	-4%[46.1 µM]	0%	-3%[46.1 µM]	.
CCCCCC(=O)NC(=S)Nc1ccc(NC(=O)c2ccco2)cc1	-6%	-31%	-5%	-23%	4%[46.1 µM]	-27%
O=C(CNC(=O)c1ccco1)NCC(=O)OCc1cccc(Cl)c1	8%	-45%	14%	17%	-1%	15%
O=S(=O)(NC1CCCC1)c1ccc(S(=O)(=O)N2CCCN(Cc3ccccc3)C2)cc1	0%	1%	?	0%	5.8µM*	?
CN(C)CCCNC(=O)C(=O)Nc1ccc2c(c1)N(S(=O)(=O)c1cccs1)CCC2	-3%	0%	4%[46.1 µM]	2%	?	8.9µM*
